# This excerpt belongs to a sample that is enriched for hits.
# IDE exosite FP = exo-site inhibitors of human IDE, primary screen, biochemical, fluorescence anisotropy, probe displacement. AID 1259349, 2017. z-score at 20 µM. purified IDE, FL-6b probe fluorescence polarization; stronger effect = lower value. Insulin-degrading enzyme (Homo sapiens), P14735. hit rate 6.3% among 17,000;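 active = z-score of -3 or lower, meaning strong loss of probe binding signal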;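 also: His-tagged human IDE residues 42-1019 made in E. coli with 30 nM FL-6b probe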
# Numbers without * were called inactive; ! = not confirmed by another sample.
SMILES,IDE exosite FP
CN1CCCCN2[C@H](CO)[C@@H](c3ccc(-c4ccccc4)cc3)[C@H]2C1,-0.23
CO[C@H](CN(C)Cc1nccs1)[C@H](C)CN([C@@H](C)CO)S(=O)(=O)c1ccc(F)cc1,-0.52
CC(C)NC(=O)N1[C@@H]2CNC[C@H]1C2c1ccc(/C=C/c2ccccc2)cc1 (some centres not stated),-1.7
CC(=O)N1CCCCN2[C@H](C1)[C@@H](c1ccc(-c3ccc(C)cc3)cc1)[C@@H]2CO,-0.53
O=S(=O)(c1ccccc1F)N1CCCCN2[C@H](CO)[C@@H](c3ccc(-c4cccnc4)cc3)[C@@H]2C1,-7.7*
CCC(=O)N1[C@H](CO)[C@H](c2ccc(C3=CCCCC3)cc2)[C@H]1CNC1CCCC1,3.1
CCCC#Cc1ccc([C@@H]2[C@@H](CO)N3CCCCN(S(=O)(=O)CC)C[C@H]23)cc1,3
C[C@@H](O)C#Cc1ccc([C@@H]2[C@@H](CO)N3CCCCN(CC4CC4)C[C@H]23)cc1,3.8
O=C(C1CCC1)N1CC(=O)N2[C@H](CO)[C@@H](c3ccc(-c4cccnc4)cc3)[C@@H]2C1,-1.9
CN(C)CC(=O)N[C@H]1CC[C@H](CCNC(=O)C2CCC2)O[C@@H]1CO,1.5
O=C(Cc1ccccn1)N1CC(=O)N2[C@H](CO)[C@@H](c3ccc(C#CC4CCCCC4)cc3)[C@H]2C1,-0.35
CCCC#Cc1ccc([C@@H]2[C@H](CO)N3CCCCN(Cc4cncnc4)C[C@@H]23)cc1,0.051
Cc1cccc(-c2ccc([C@H]3[C@H](CO)N4C(=O)CN(C(=O)NC5CCCCC5)C[C@@H]34)cc2)c1,-16*
CN(C)CC#Cc1ccc([C@@H]2[C@@H](CO)N3CCCCN(C(=O)C4CCC4)C[C@@H]23)cc1,2.4
COc1ccc2c3c([nH]c2c1)[C@@H](CO)N(C(=O)C1CCOCC1)CC31CCN(Cc2cccc(F)c2)CC1,-0.84
CC(C)C#Cc1ccc([C@@H]2[C@H](CO)N3C(=O)CN(C(=O)c4ccccn4)C[C@@H]23)cc1,-0.085
CC[C@@H]1C/C=C\CCNC(=O)C[C@H](c2ccccc2)C(=O)N1,-0.11
COc1ccccc1-c1ccccc1[C@H]1[C@H](C#N)N(C(=O)C2CCC2)[C@H]1CO,-0.85
O=C(c1cccnc1)N1CC(=O)N2[C@H](CO)[C@H](c3ccc(C#CCC4CCCC4)cc3)[C@@H]2C1,3.4
CN(C)C(=O)c1cccc(-c2ccc([C@H]3[C@H](CO)N4CCCCN(CCC(F)(F)F)C[C@@H]34)cc2)c1,4.3
O=C(CN1CCOCC1)N1CC(=O)N2[C@H](CO)[C@@H](c3ccc(/C=C/c4ccccc4)cc3)[C@@H]2C1,-4.4*
O=C(c1cnccn1)N1C[C@@H]2N[C@H](C1)C2c1ccc(/C=C/c2ccccc2)cc1 (some centres not stated),-4.2*!
CC(=O)N1CC(=O)N2[C@H](CO)[C@H](c3ccc(-c4ccc(C#N)cc4)cc3)[C@@H]2C1,1.4
C[C@@H]1CCCCO[C@@H](CN(C)C(=O)Nc2ccccc2)[C@H](C)CN([C@H](C)CO)C(=O)c2cc(NC(=O)Nc3ccccc3)ccc2O1,-0.54
Cc1ccccc1-c1ccc([C@@H]2[C@@H](CO)N3C(=O)CN(C(=O)Cc4ccccn4)C[C@H]23)cc1,-5.8*
SMILES,IDE exosite FP
O=C(CC1CC1)N1CC(=O)N2[C@H](C1)[C@H](c1ccc(-c3cccnc3)cc1)[C@@H]2CO,0.43
CN1C(=O)c2cc(NC(=O)c3cscn3)ccc2OC[C@H]2O[C@@H](CC(=O)N3CCOCC3)CC[C@H]21,1
CC(C)(O)C#Cc1ccc([C@@H]2[C@H]3CN(S(C)(=O)=O)CCCCN3[C@H]2CO)cc1,-0.9
COc1ccc(C#Cc2ccc([C@@H]3[C@H]4CN(C(=O)Nc5ccccc5F)CCCCN4[C@H]3CO)cc2)cc1,0.86
CCCNC(=O)N1CC(=O)N2[C@H](CO)[C@H](c3ccc(-c4ccc(F)cc4)cc3)[C@@H]2C1,0.28
OC[C@H]1[C@H](c2ccc(-c3ccc(F)cc3)cc2)[C@H]2CN(Cc3cccnc3)CCCCN21,1.4
N#C[C@@H]1[C@H](c2ccc(-c3ccccc3F)cc2)[C@H](CO)N1C(=O)C1CCC1,0.44
O=C(C1CCC1)N1CC(=O)N2[C@H](C1)[C@H](c1ccc(-c3ccccc3F)cc1)[C@@H]2CO,-0.87
COc1ccc(S(=O)(=O)N2CCCCN3[C@@H](CO)[C@H](c4ccc(C5=CCCC5)cc4)[C@@H]3C2)cc1,2.1
O=C1CN(S(=O)(=O)c2ccccc2)C[C@@H]2[C@@H](c3ccc(Br)cc3)[C@@H](CO)N12,2.9
COc1ccccc1-c1ccc([C@H]2[C@@H](CO)N[C@@H]2CNC(=O)C2CC2)cc1,-4.2*
CCCNC(=O)N1CC(=O)N2[C@H](CO)[C@@H](c3ccc(C#Cc4ccc(F)cc4)cc3)[C@@H]2C1,4.3

# Screening results deposited in PubChem by Broad Institute.
